About 6,800 (1.8%) of roughly 370,000 compounds were called active. The sample as a whole holds a higher share of actives than the screen did. Unmarked numbers belong to inactive results.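 How the source made its calls: active means activation above a cutoff set at the mean of all screened compounds plus 3 SD (cut at about 10% in these data); inactive means the rest.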
The compounds below were run on Nuclear hormone receptor DAF-12 (Heterodera glycines), GAL4 fusion (assay: hgDAF-12 GAL4 fusion reporter activation – cell-based, luminescence, HEK293, UAS-luciferase, primary screen (AID 687014;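 further: 0% = DMSO wells and 100% = sodium butyrate wells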)). Settings: HEK293 GAL4-hgDAF12 UAS-luciferase reporter, agonist luminescence; at 6.8 µM; hits give high values; normalized to butyrate control.
In the case of `COc1ccc(Sc2ccc(NC(=O)c3cccc(Cl)c3)cc2C#N)cc1`, the activation is reported as 0.58%.
`COc1ccccc1Cc1c(-c2ccc(F)cc2)nc2ccc(C)cn12` gave an activation of 9.36%.
With `O=C(NCCc1ccc(C(F)(F)F)cc1)c1ccc2c(c1)OCO2` the activation was 0.07%.
`COc1ccc(-c2cn3ccc(C)cc3n2)cc1` was tested, and the activation was 14.2% (active).
`Cc1noc(C)c1/C=N/Nc1ccc2ccccc2n1` was tested, and the activation was 12.8% (active).
In the case of `CC(=O)Oc1ccc2c(=O)oc(-c3ccc([N+](=O)[O-])cc3)nc2c1`, the activation is reported as 0.03%.
`CN(C)C(CNC(=O)c1cc2ccccc2o1)c1ccccc1` (stereo not drawn) gave an activation of 0.25%.
`O=c1oc(/C=C/c2ccccc2)nc2ccccc12` was tested, and the activation was 16% (active).
Compound `NC(=O)c1ncn([C@@H]2O[C@H](C(=O)O)[C@@H](O)[C@H]2O)n1` has an activation of 1.3%.
Work on `COc1ccc(NC(=O)CC2COc3ccccc3O2)c(OC)c1` (stereo not drawn) yielded an activation of 1.72%.
`COC(=O)C1CN(Cc2cn(Cc3ccc(F)cc3)nn2)CCS(=O)(=O)N1Cc1ccc(Cl)cc1` (stereo not drawn) showed an activation of -1.71%.
For `CC(C)(C)c1ccc(CSc2nnc(-c3cccs3)o2)cc1`, the activation was 5.74%.
`O=C(NNC(=O)c1csc(-c2cccnc2)n1)Nc1ccc(Cl)cc1` gave an activation of -2.54%.
In the case of `O=C(c1cc(-c2cccs2)on1)N1CCCCC1`, the activation is reported as 10.8% (active).
`S=c1[nH]nc(/C=C/c2ccccc2)o1` gave an activation of 4.59%.
For `S=C1NC(c2ccccc2)=NCN1c1ccc(Br)cc1`, the activation was 4.34%.
`Cc1ccc2nc(-c3cccnc3)c(NC3CCCC3)n2c1` gave an activation of -2.27%.
In the case of `C/C(=N\NC(=S)NC1CCCCC1)c1ccc(C)o1`, the activation is reported as 3.96%.
`N#Cc1cccc(C(=O)NCC2CCN(C(=O)C(=O)c3cc4ccccc4o3)CC2)c1` showed an activation of -0.57%.
`C=CS(=O)(=O)N(Cc1nnn(Cc2ccccc2)c1Br)[C@H](C(=O)OC)C(C)C` gave an activation of -3.42%.
Compound `CC(C)(C)C1CCC(=NNC(=O)c2cc(-c3ccccc3)n[nH]2)CC1` (stereo not drawn) has an activation of 6.27%.
With `Cc1ccc(-c2nnc(SC(C)C#N)n2N)cc1` (stereo not drawn) the activation was -2.55%.
With `Nc1nc2c(ncn2[C@@H]2O[C@H](C(=O)N[C@@H](Cc3ccccc3)C(=O)NCc3ccccc3)[C@@H](O)[C@H]2O)c(=O)[nH]1` the activation was -2.72%.
For `c1ccc(-c2cc(-c3ccccc3)[nH]n2)cc1`, the activation was 12.2% (active).
For `O=C(c1cnn(-c2ccc(Cl)cc2)c1)c1ccccc1O`, the activation was 18.6% (active).
Work on `CC1(C(=O)Nc2cccc(Oc3ccccc3)c2)CCN1Cc1ccccc1Cl` (stereo not drawn) yielded an activation of -0.38%.
Work on `CCC(C(=O)Nc1c(C)cccc1C)n1c(-c2cc(C)cs2)nc2ccccc21` (stereo not drawn) yielded an activation of 2.55%.
In the case of `O=C(NC1CCCC1)c1cc(-c2ccccc2)on1`, the activation is reported as 36.2% (active).

Source: PubChem BioAssay AID687014 (The Scripps Research Institute Molecular Screening Center, 2013)
